High-throughput results: PubChem, The Scripps Research Institute Molecular Screening Center
FBW7 activator: human FBW7 E3 ligase activation, primary screen | Q969H0 | AlphaScreen FBW7–phospho-cyclin E peptide binding, activator screen | normalized activity (activation), % at 26.1 µM | 650,000 compounds, 0.13% hits | AID 1259310; in the data active = normalized activity above about 1.9%;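 also: purified mutant Fbw7 with reduced substrate affinity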
MITF inh: human MITF inhibition, primary screen; O75030; AlphaScreen MITF homodimerization, bead proximity signal; inhibition, % at 2.6 µM; 650,000 compounds, 0.91% hits; in the data active = inhibition above about 50%;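 also: 0% = vehicle wells with protein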
Target sequence (O75030 whole entry, looked up): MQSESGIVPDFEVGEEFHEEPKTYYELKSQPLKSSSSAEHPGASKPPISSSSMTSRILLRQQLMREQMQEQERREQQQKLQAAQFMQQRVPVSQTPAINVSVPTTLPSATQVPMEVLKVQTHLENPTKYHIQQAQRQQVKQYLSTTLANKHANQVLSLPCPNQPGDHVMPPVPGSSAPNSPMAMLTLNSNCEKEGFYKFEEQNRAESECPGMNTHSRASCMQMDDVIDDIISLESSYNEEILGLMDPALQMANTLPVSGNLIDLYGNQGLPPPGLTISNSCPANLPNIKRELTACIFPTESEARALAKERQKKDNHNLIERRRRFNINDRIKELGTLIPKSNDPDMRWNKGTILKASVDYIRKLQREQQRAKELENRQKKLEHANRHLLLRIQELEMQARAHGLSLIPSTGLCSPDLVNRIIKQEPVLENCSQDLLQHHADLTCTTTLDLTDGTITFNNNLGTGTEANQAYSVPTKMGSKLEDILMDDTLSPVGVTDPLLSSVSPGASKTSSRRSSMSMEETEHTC
TEAD-YAP inh: TEAD-YAP interaction inhibition; HEK-TIYL cells, TEAD-Gal4/YAP UAS-luciferase luminescence; inhibition, % at 9.12 µM; 640,000 compounds, 1.4% hits; AID 1259422; in the data active = inhibition above about 32%;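 also: 0% = median of test compound wells and 100% = reference inhibitor wells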
GPR151 activ: human GPR151 activation. Q8TDV0. PathHunter beta-arrestin GPR151 cells, luminescence. activation, % at 11.2 µM. 650,000 compounds, 1% hits; in the data active = activation above about 4.9%;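 also: 0% = median of compound wells and 100% = cells with positive control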
GPR151 conf act: confirmation of human GPR151 activators; shares compounds with GPR151 activ; GPR151 PathHunter beta-arrestin cells, luminescence, 90 min; % of EA-reagent control over plate median; activation, % at 11.2 µM; 6,700 tested, under 10 active;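 active = mean percent activation across replicates above the confirmation screen cutoff of 4.91%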
GPR119 ag: activates human GPR119 in a GPR151 counter-screen; 6,700 compounds, 0.3% hits; shares compounds with GPR151 activ; GPR119 PathHunter beta-arrestin cells, luminescence, 90 min; 0 = compound-well median, 100 = enzyme-acceptor control; AID 1508611; activation, % at 11.2 µM;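 active = mean percent activation in the counterscreen above 29.09%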;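 also: counterscreen on off-target GPR119 to flag nonselective hits from the GPR151 activator screen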
An asterisk follows results filed as active; nt = not tested or not shown. Most compounds without a hit are left out; they make up all but 3.4% or so of the library.

SMILES	FBW7 activator	MITF inh	TEAD-YAP inh	GPR151 activ	GPR151 conf act	GPR119 ag
COc1ccc(/C=C2\N=C(c3ccccc3OC)OC2=O)c(OC)c1	0	-3	-7	6.5*	0	-2
CC1(C)Cc2nc3sc4c(SCC(=O)N5CCOCC5)ncnc4c3cc2CO1	0	-17	-5	5.9*	0	-9
COc1ccc([N+](=O)[O-])cc1/C=C1\C(=O)N(c2ccccc2)N=C1C	0	-2	-2	8.1*	0	-1
COC(=O)c1c(NC(=O)c2ccc3c(c2)OCO3)sc(C(=O)N2CCCCC2)c1C	0	3	0	7.5*	1	8
Cc1cc(OCC(O)CNC2CCCC2)ccc1C(C)C (configuration not stated)	0	13	12	0	nt	nt
Cc1ccc(NC2=C([N+](=O)[O-])CS(=O)(=O)C2)cc1	0	-2	-4	6.5*	0	10
Cc1cc(/C=C(/C#N)c2cccc(Cl)c2)c(C)n1C	0	1	-11	5.6*	0	0
COc1ccc(N2C(=O)NC3CC2(C)Oc2c(OC)cccc23)cc1 (configuration not stated)	0	4	10	0	nt	nt
Cc1ccc(CNC(=O)CCc2nnc(Cc3c[nH]c4ccccc34)o2)cc1F	0	4	1	0	nt	nt
CCC(=O)N1CCN=C1SCc1cccc([N+](=O)[O-])c1	0	0	-1	0	nt	nt
CN(C)c1ccc(NC(=O)c2ccccc2Br)cc1	0	4	-48	1	nt	nt
COc1ccc2cc(/C=N/Nc3ccccn3)c(Cl)nc2c1	1	3	-3	12*	0	-5
O=C(c1ccc(F)cc1)N(Cc1cccnc1)Cc1cc2ccccc2[nH]c1=O	0	1	-3	7.0*	1	12
Cc1c(Cl)cccc1NC(=O)C(=O)NCCO	0	-2	-11	5.2*	0	3
CCN1CCC(N(C)Cc2cccc3ccccc23)CC1	1	21	-5	0	nt	nt
O=S(=O)(Nc1ccc(Cl)cc1F)c1cnc[nH]1	0	3	-11	11*	1	12
CC(C)(C)C(=O)NC1(C(F)(F)F)NC(=O)N(c2ccccc2F)C1=O (configuration not stated)	0	-11	-1	6.6*	1	10
COc1ccc(-c2nnc3ccc(SCc4ccccc4)nn23)cc1OC	0	-3	-8	5.6*	0	3
Cc1cccc(NC(=O)C(c2ccc(Cl)cc2Cl)N2CCC2=O)c1 (configuration not stated)	0	-4	9	7.8*	1	1
CCC(CC)C(=O)Nc1cccc(C(=O)Nc2ccncc2)c1	0	5	4	1	nt	nt
CC(=O)c1ccc(N2C(=O)/C(=C3/C(=O)N(C(C)=O)c4ccccc43)SC2=S)cc1	0	7	-5	-1	nt	nt
Cc1nnc(NC(=O)/C=C/c2cccc([N+](=O)[O-])c2)s1	0	0	3	2	nt	nt
CC1CCC2(CC1)NC(=O)N(CC(=O)NC(=O)NCc1ccccc1)C2=O (configuration not stated)	0	17	1	5.5*	0	-4
Oc1cc(N2CCOCC2)c2ccccc2c1Cl	0	-8	-16	-1	nt	nt
CCOC(=O)CSc1nc2cc(C(=O)NC3CCCCC3)ccc2c(=O)n1CCc1ccccc1	0	17	13	5.1*	0	-1
SMILES	FBW7 activator	MITF inh	TEAD-YAP inh	GPR151 activ	GPR151 conf act	GPR119 ag
CCn1ccnc1CN1CCN(Cc2ccc(F)cc2)C(CCO)C1 (configuration not stated)	0	-1	-5	13*	1	-1
Cc1ccc(NC(=O)COC(=O)CCc2ccco2)cc1C	0	-10	4	6.3*	0	4
COc1ccccc1N1CCN(c2nc3ccccc3n3c(C)nnc23)CC1	0	-6	-5	0	nt	nt
Cc1cc(OCCCNCCN)ccc1C(C)C	0	-2	-2	-2	nt	nt
COc1ccccc1C(=O)n1c(=S)nc2cc(C)ccn21	0	0	-43	2	nt	nt
CCOc1ccc(NC2=C(Cl)C(=O)N(c3ccc(OC)cc3)C2=O)cc1	1	17	15	0	nt	nt
COc1cc(NC(=O)c2cc([N+](=O)[O-])ccc2N2CCOCC2)ccc1NC(=O)C(C)C	0	-1	5	-1	nt	nt
CC1CCC(N2CCN(Cc3ccc(F)cc3)CC2)CC1 (configuration not stated)	0	34	-3	0	nt	nt
COCc1ccc(CN2CCCC(CNC(=O)c3ccc(-c4ccccc4)cc3)C2)o1 (configuration not stated)	0	-2	2	-1	nt	nt
c1nc2nc3c(c(NCCN4CCCC4)n2n1)CCCC3	0	2	11	1	nt	nt
COc1ccc(/C=C(\C#N)c2nc3ccccc3[nH]2)cc1O	0	2	-62	4.9*	0	1
Cc1sc2nc(C3CC3)nc(SCC(N)=O)c2c1C	0	6	7	6.8*	0	2
COc1ccc2c(CN3C(=O)C(=O)N(C4CCCC4)C3=O)cc(=O)oc2c1	0	3	-19	10*	1	6
Cc1cccn2c(CN(C)CCC3CCOCC3)c(C(=O)N(C)CCc3ccccc3)nc12	0	2	5	6.2*	0	-4
Cc1ccc(NS(=O)(=O)c2ccc(NC(=O)CCCOc3ccccc3)cc2)cc1	0	10	-10	6.7*	1	4
Cc1ccc(C(=O)N2CCOCC2)c(C)c1	1	10	-1	0	nt	nt
CCOC(=O)C1CCN(C(=O)Cc2c(C(=O)O)[nH]c3ccc(Cl)cc23)CC1	0	6	-7	5.3*	0	-1
COc1cc(N)c(Cl)cc1C(=O)OCCOc1ccc(Br)cc1	0	7	4	20*	-1	0
COc1ccccc1N1CCN(c2ncc(C(=O)Nc3c(F)cccc3F)c3ccccc23)CC1	0	10	12	-1	nt	nt
CCN(CC(=O)NC)S(=O)(=O)c1ccc(Cl)cc1	1	6	4	7.6*	-2	-17
CCCCOc1nc2ccccc2nc1C(C#N)C(=O)OCC (configuration not stated)	0	-13	-7	5.3*	0	-4
